The structures appear in SMILES notation. The panel holds about 83,000 compounds, 20% with a hit somewhere; the sample as a whole holds those more often.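 Method: cells in 96-well plates; compound added at one concentration; 48 h incubation; percent growth measured; values under 10 scored active.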 Active and inactive are the calls of the source.

For the first experiment, the system named is MDA-MB-435 melanoma. Briefly: NCI-60 one-dose screen, 48 h (100 = growth as untreated, 0 = no growth, -100 = all killed). The note with it: 10 µM unless noted.
For the compound `O=C(Nc1nc2c(s1)CCc1c-2c(Br)n(Cc2ccccc2)c1Br)c1ccccc1`, the growth was 56.1% (inactive).

Turning to `S=C1NC2(c3ccccc3)CCC(=S)N2c2ccccc21` (centres undefined), the growth was 101% (inactive). On the same count and under the same terms, the result for `Nc1ccccc1-c1ccc(-c2ccc(Cl)cc2)c2c1[nH]c1ccccc12` reads 91.2% (inactive). As to `O=C1Nc2ccccc2/C1=C/c1cccs1`, the growth was 104% (inactive). Still for that read-out and setting: the result for `OCCNc1nc(Nc2ccc(C3=NN(c4cc(Cl)cc(Cl)c4)C(c4ccc(C(F)(F)F)cc4)C3)cc2)nc(N2CCOCC2)n1` (centres undefined) reads 66.5% (inactive); that for `COc1ccc(-c2nsc3c2NC(=O)CC3c2ccc3c(c2)OCCO3)cc1` (centres undefined), -46.6% (active); that for `COc1cc(/C=C2\CN(C)C/C(=C\c3cc(CN4CCCCC4)c(O)c(OC)c3)C2=O)cc(CN2CCCCC2)c1O`, 2.5% (active). For the compound `CCCCOCc1cc(CN2CCN(C)CC2)c(O)c2ncccc12`, the growth is 80.8% (inactive). The same measure, in the same setting: the result for `NCCNc1nc2ccccc2c2c(=O)c3cc(F)cc(Cl)c3sc12` reads -95.2% (active); that for `CNC(=O)c1cc(Oc2ccc(CC(=O)Nc3cc(C(C)(C)C)cn3C)cc2)ccn1`, 66.2% (inactive).

The next experiment relates to SW-620 colon. The experiment is described as above. As to conditions: 10 µM unless noted.
On to `Cc1ccc(C)c(-c2csc(Nc3ccc(C)c(C)c3)n2)c1`, for which the growth was -33% (active). Still for that read-out and setting: the result for `COc1ccc(-c2nnc(COc3ccc(C(=O)/C=C/c4ccco4)cc3)o2)cc1` reads 31% (inactive); that for `O=C1/C=C/[C@@H](O)[C@@H]2C[C@@H](O)C[C@H]2/C=C/CCCCO1`, -33.7% (active).

Take `COc1ccc(CCN2C(=O)CCSC2=S)cc1`: the growth was 21.9% (inactive). On the same count and under the same terms, the result for `COc1ccc(/C=C/C(=O)c2ccc3cc(OC)c(OC)cc3c2)cc1OC` reads 11.1% (inactive); that for `CC(C)c1ccc(S(=O)(=O)NC(=O)NC2CCCC2)cc1`, 97.9% (inactive).

`CCN1CCN(c2cc(C)c3cc(NC(=O)c4ccc(OC)c(OC)c4)ccc3n2)CC1`: the growth is 16.7% (inactive). Turning to `CCOC(=O)c1c2c(c(C)n1Cc1ccc(OC)cc1)-c1oncc1CC2`, the growth was 96.4% (inactive).

With `COC(=O)/C(=C\c1c(C)[nH]c2ccccc12)S(=O)(=O)c1ccccc1`, the growth was 30.4% (inactive). On the same count and under the same terms, the result for `O=C(NCCCN1CCC(N2CCCCC2)CC1)C1=Cc2cc(Br)ccc2OC1` reads 56.2% (inactive).

As for `O=C(Nc1ccc(-c2nc3cc4ccccc4cc3[nH]2)cc1)c1cccc(Br)c1`, the growth was 26.9% (inactive). For `Nc1nc(-c2cnccn2)nn1-c1nc2ccccc2s1`, the growth is 105% (inactive).

On to `CCCCN1CCN(c2ccc3nc(-c4ccc5nc(-c6ccc(C(F)(F)F)cc6)[nH]c5c4)[nH]c3c2)CC1`, for which the growth was -76.9% (active). On the same count and under the same terms, the result for `O=C(Nc1ccc(N2CCNCC2)cn1)c1[nH]ncc1Nc1ncnc2sccc12` reads -89.2% (active). The same measure, in the same setting: the result for `CCOC(=O)CSc1c(-c2ccccc2)c2cc(Cl)ccc2[nH]c1=O` reads 102% (inactive); that for `O=C1Nc2ccccc2/C1=C/c1ccc[nH]1`, 89.3% (inactive); that for `NC(CCc1nc2ccccc2c(=O)[nH]1)C(=O)O` (centres undefined), 102% (inactive). The same measure, in the same setting: the result for `CCCSC1=NC2C(N(CC)C(=O)N2CC)N1/N=C/C=C/c1ccccc1[N+](=O)[O-]` (centres undefined) reads 37.3% (inactive); that for `COc1cccc(/C(C#N)=C/c2nc3c(N4CCOCC4)nc(Cl)nc3n2C)c1`, -72% (active); that for `CN1CCN(Cc2ccc(NC(=O)c3[nH]ncc3Nc3cc(OC4CCCC4)ncn3)cc2)CC1`, 15.8% (inactive).

For the compound `COc1cccc(C(=O)NC(c2ccc(C)cc2)c2cc(Cl)c3cccnc3c2O)c1` (centres undefined), the growth is 14.1% (inactive).

As to `COc1ccc(-c2nsc3c2NC(=O)CC3c2ccsc2)cc1` (centres undefined), the growth is 28.3% (inactive). Same read-out and setting: the result for `COc1cc(C2C(C#N)=C(N)OC3=C2C(=O)c2ccccc2C3=O)cc(OC)c1O` (centres undefined) reads 13.4% (inactive); that for `CCN(CC)c1cc(C)c2cc(NC(=O)c3cccc(OC)c3)ccc2n1`, 64.9% (inactive); that for `CCCCNc1nc(NC(C)(C)C)nc(NC(C)(C)C)n1`, 52.3% (inactive). Regarding `CC(=O)n1cc(-c2c[nH]c3ccccc23)c(-c2ccc(Cl)cc2)n1`, the growth is 89% (inactive).

As for `COc1cccc(C2=NN3C(C2)c2ccccc2OC3c2ccc(/C=C3\SC(=O)NC3=O)cc2)c1` (centres undefined), the growth is 97.8% (inactive). Take `COC(=O)/C(CCC=C(C)C)=C1\[C@@H](OC(C)=O)C[C@@]2(C)[C@H]1C[C@@H](O)[C@H]1[C@@]3(C)CC[C@H](NCCCNCCCCNCCCN)[C@@H](C)[C@@H]3CC[C@@]12C`: the growth is 55.8% (inactive). In the case of `CN1C(=O)N(C)C2Nn3c(s/c(=C\c4ccc(Cl)cc4Cl)c3=O)=NC21` (centres undefined), the growth is 63.1% (inactive).

In the case of `O=C(Nc1nc2c(s1)CCc1c-2c(Br)n(Cc2ccccc2)c1Br)c1ccccc1`, the growth was 69.2% (inactive). Same read-out and setting: the result for `S=C1NC2(c3ccccc3)CCC(=S)N2c2ccccc21` (centres undefined) reads 108% (inactive); that for `Nc1ccccc1-c1ccc(-c2ccc(Cl)cc2)c2c1[nH]c1ccccc12`, 78.2% (inactive); that for `O=C1Nc2ccccc2/C1=C/c1cccs1`, 98.3% (inactive). With `OCCNc1nc(Nc2ccc(C3=NN(c4cc(Cl)cc(Cl)c4)C(c4ccc(C(F)(F)F)cc4)C3)cc2)nc(N2CCOCC2)n1` (centres undefined), the growth was 94% (inactive). Still for that read-out and setting: the result for `COc1ccc(-c2nsc3c2NC(=O)CC3c2ccc3c(c2)OCCO3)cc1` (centres undefined) reads 35.7% (inactive). Turning to `COc1cc(/C=C2\CN(C)C/C(=C\c3cc(CN4CCCCC4)c(O)c(OC)c3)C2=O)cc(CN2CCCCC2)c1O`, the growth was 20% (inactive). Still for that read-out and setting: the result for `CCCCOCc1cc(CN2CCN(C)CC2)c(O)c2ncccc12` reads 45.6% (inactive); that for `NCCNc1nc2ccccc2c2c(=O)c3cc(F)cc(Cl)c3sc12`, -78.9% (active); that for `CNC(=O)c1cc(Oc2ccc(CC(=O)Nc3cc(C(C)(C)C)cn3C)cc2)ccn1`, 105% (inactive).
